# Results filed as inconclusive are left out. Where a call stands in place of a potency, no number is given. Activity calls are given as the source filed them. Calls follow the shape of the dose curve; as a rule, active = well fitted cell-killing curve with a large enough effect; inconclusive = small, poorly fitted or top-dose-only effect, or effect the other way; inactive = flat fitted curve, though single readings scatter. Non-standard residues stand in square brackets, D forms with d. Residues, ends and D or L forms follow the SMILES beside them. *: point of attachment. Nva = CCC[C@H](N)C(=O)O; Cbz = O=C(OCc1ccccc1)*
# Test: qHTS of pediatric cancer cell lines to identify multiple opportunities for drug repurposing: Confirmatory screen for control Hh wild type fibroblast cells (AID 1347121); also: nearly all actives have a fitted effect of over 70% in size
# Details: viability qHTS; series mostly up to 45.9 µM
# Text: Drug repurposing or repositioning has been offered as a strategy for drug development in oncology programs. This approach has special potential for childhood cancers and other rare or orphan diseases, where the expected return on new drug development has been a disincentive to pharmaceuticals.
# In this project we exploit the poly-pharmacology of drugs to discover new indications via phenotypic screening of a panel of 19 well-characterized cell lines derived from solid tumors seen in children and adolescents. The goal is to identify approved drugs with previously unrecognized anticancer properties that has the potential to reveal new mechanisms and biological processes involved in carcinogenesis or drug resistance. We employed a titration-based paradigm (quantitative high-throughput screening or qHTS), where all compounds were tested at multiple concentrations for their effect on cell viability. Concentration-response curves (CRCs) were derived directly from the primary screen, and both potency and efficacy values were used to identify compounds with robust bioactivity profiles. We screened the NIH Chemical Genomics Center (NCGC) Pharmaceutical Collection (NPC) and Mechanism Interrogation Plate (MIPE) small molecule collections of approved and investigational compounds against these cell lines; and measured metabolically active cells after 48 hours of compound treatment as a proxy for cell viability.
# Assay Submitter: Nathalia J. Martinez, National Center for Advancing Translational Sciences, National Institutes of Health, Rockville, MD, USA; email: natalia.martinez@nih.gov
# [1] Shen, M et al. Quantitative high-throughput phenotypic screening of pediatric cancer cell lines identifies multiple opportunities for drug repurposing. Oncotarget 2017 Dec 19;9(4):4758-4772. PMID 29435139.
# The cells were obtained from University of North Carolina (UNC), Pediatric Preclinical Testing Program (PPT), and Coriell Institute (CI).
# qHTS cell viability assay:
# Cells were assayed in growth media at a density of 500-1,000 cells/well. Five microliters of cells were dispensed into 1,536-well, white, solid-bottom, TC-treated plates (Greiner Bio One) using a multidrop dispenser and incubated at 37 degrees C, 5% CO2, under a humidified atmosphere for 5 hours. Twenty-three nanoliters of compounds and controls (neutral control DMSO or positive control bortezomib at final concentration of 2.3 µM) were subsequently transferred by Kalypsys pintool. For primary screens, the MIPE collection was tested at 11-point dilutions (final concentrations range from 0.78 nM to 46 µM) and the NPC collection at 8-point dilutions (final concentrations range from 0.59 nM to 46 µM). Compounds tested in follow-up screens were assayed at 11-point dilutions. Cells were incubated for 48 hours, followed by addition of 3 µL of CellTiter-Glo (Promega). After a 15 min incubation at room temperature, samples were analyzed for luminescence intensity using a ViewLux High-throughput CCD imager equipped with clear filters.
# Potency is read from the fitted curve at half-maximal effect.
row,Compound,Potency
1,COc1cc2c(cc1OC)[C@@H]1C(=O)c3ccc4c(c3O[C@@H]1CO2)C=CC(C)(C)O4,0.293 µM (active)
2,CC(=O)SCC(Cc1ccccc1)C(=O)NCC(=O)OCc1ccccc1 (stereo not given),inactive
3,CC1(C)O[C@@H]2C[C@H]3[C@@H]4CCC5=CC(=O)C=C[C@]5(C)[C@@H]4[C@@H](O)C[C@]3(C)[C@]2(C(=O)CO)O1,inactive
4,CCc1cnn2c(NCc3ccc[n+]([O-])c3)cc(N3CCCC[C@@H]3CCO)nc12,inactive
5,COc1cc(C[C@@H](CO)[C@H](CO)Cc2ccc(O)c(OC)c2)ccc1O,inactive
6,CC(C)C[C@@H](C=O)NC(=O)[C@H](CC(C)C)NC(=O)[C@H](CC(C)C)NC(=O)OCc1ccccc1 (Cbz-Leu-Leu-Leu-aldehyde),5.85 µM (active)
7,COc1cc(OC)c(C=CS(=O)(=O)Cc2ccc(OC)c(NCC(=O)O)c2)c(OC)c1,inactive
8,C=Cc1c(C)c2cc3nc(cc4[nH]c(cc5nc(cc1[nH]2)C(C)=C5CCC(=O)O)c(CCC(=O)OC)c4C)[C@@]1(C)C3=CC=C(C(=O)OC)[C@H]1C(=O)OC,inactive
9,COc1cc([C@@H]2c3cc4c(cc3[C@@H](O[C@@H]3O[C@@H]5CO[C@@H](c6cccs6)O[C@@H]5[C@H](O)[C@@H]3O)[C@H]3COC(=O)[C@H]23)OCO4)cc(OC)c1O,inactive
10,Cc1[nH]c(C=C2C(=O)Nc3ccccc32)c(C)c1CCC(=O)O,inactive
11,Cc1cnc(Nc2ccc(N3CCN(C)CC3)cc2)nc1Nc1cccc(S(=O)(=O)NC(C)(C)C)c1,14.7 µM (active)
12,O=S(=O)(O)CCSSCCS(=O)(=O)O,inactive
13,C[C@H](NCc1ccc2c(c1)nc(NC(=O)c1ccc(-c3cn[nH]c3)s1)n2CCc1ccccc1)C(C)(C)C,10.4 µM (active)
14,CNC(=O)c1ccc(Nc2cc(Nc3ccccc3S(=O)(=O)C(C)C)c3cc[nH]c3n2)nc1,13.1 µM (active)
15,CN(CC(=O)N(Cc1ccc(C2CCCCC2)cc1)c1ccc(C(=O)O)c(O)c1)S(=O)(=O)c1c(F)c(F)c(F)c(F)c1F,inactive
16,CCOC(=O)N1CCN([N+]([O-])=NOc2ccc([N+](=O)[O-])cc2C#N)CC1,inactive
17,C[N+](C)([O-])CCNc1ccc(NCC[N+](C)(C)[O-])c2c1C(=O)c1c(O)ccc(O)c1C2=O,inactive
18,Oc1ccc(-c2ccc(-c3cc(Nc4cccc(CNC5CC5)c4)n[nH]3)cc2)c(O)c1,inactive
19,CCC[C@@H](C=O)NC(=O)[C@H](CC(C)C)NC(=O)[C@H](CC(C)C)NC(=O)OCc1ccccc1 (Cbz-Leu-Leu-[Nva]-aldehyde),7.37 µM (active)
20,O=C(O)C[C@H](O)C[C@H](O)C=Cc1c(C2CC2)nc2ccccc2c1-c1ccc(F)cc1,inactive

row,Compound,Potency
1,CC(=O)ON=C1C(c2c(O)[nH]c3cc(Br)ccc23)=Nc2ccccc21,inactive
2,CC(C(C)N1CC(=O)NC(=O)C1)N1CC(=O)NC(=O)C1 (stereo not given),inactive
3,O=C(O)c1ccc(Nc2ncc3c(n2)-c2ccc(Cl)cc2C(c2c(F)cccc2F)=NC3)cc1,inactive
4,Cn1cc(-c2cnn3c(N)c(Br)c([C@H]4CCCNC4)nc23)cn1,inactive
5,COc1ccc2c(c1OC)C(=O)OC2[C@H]1c2c(cc3c(c2OC)OCO3)CCN1C (stereo not given in full),inactive
6,O=C(NC1CC1)c1cccc(-c2ccc3c(NC(=O)C4CC4)n[nH]c3c2)c1,inactive
7,Cc1nc(NC(=O)N2CCC[C@@H]2C(N)=O)sc1-c1ccnc(C(C)(C)C(F)(F)F)c1,inactive
8,O=C1NCCc2[nH]c(-c3ccncc3)cc21,inactive
9,CN[C@H]1[C@@H](O)[C@@H]2O[C@@H]3O[C@H](C)CC(=O)[C@]3(O)O[C@@H]2[C@@H](NC)[C@H]1O,inactive
10,CC(C)C[C@H](NC(=O)[C@@H](NC(=O)c1cccc(-c2ccccc2)n1)[C@@H](C)O)B(O)O,20.8 µM (active)
11,Cn1cnc(=N)c2[nH]cnc21,inactive
12,O=C(NCc1ccccc1)[C@H](Cc1ccccc1)NC(=O)[C@@H]1O[C@@H]1C(=O)NCCc1ccc(O)cc1,inactive
13,C=CC(=O)Nc1cccc(Nc2nc(NC3CCC(N(C)C)CC3)nc3c2ncn3C(C)C)c1 (stereo not given),inactive
14,C=C1C(=CC=C2CCC[C@]3(C)[C@@H]([C@H](C)CCCC(C)(C)O)CC[C@@H]23)C[C@@H](O)C[C@@H]1O,inactive
15,CCCCC(=O)O[C@]1(C(=O)CO)[C@@H](C)C[C@H]2[C@@H]3CCC4=CC(=O)C=C[C@]4(C)[C@@]3(F)[C@@H](O)C[C@@]21C,inactive
16,CC(C)(O)Cn1c(NC(=O)c2ccc(-c3cn[nH]c3)s2)nc2cc(CN3CCOCC3)ccc21,5.22 µM (active)
17,CCc1cc(C(C)=NOCc2ccc(C3CCCCC3)c(C(F)(F)F)c2)ccc1CN1CC(C(=O)O)C1,inactive
18,Cn1cc(CNCC2CCN(c3ncc(C(=O)NO)cn3)CC2)c2ccccc21,1.31 µM (active)
19,CC(=O)O[C@@]12CO[C@H]1C[C@H](O)[C@@]1(C)C(=O)[C@H](O)C3=C(C)[C@@H](OC(=O)C(O)[C@@H](NC(=O)OC(C)(C)C)c4ccccc4)C[C@@](O)([C@@H](OC(=O)c4ccccc4)[C@@H]21)C3(C)C (stereo not given in full),inactive
20,COc1cc2ncnc(Nc3cccc(Br)c3)c2cc1OC,inactive
